Sampled rows, rich in hits. Any-hit rate of the full collection: about 2.2%.
FAS-TE inh – inhibitors of human fatty acid synthase thioesterase domain; P49327; recombinant FAS-TE, OMFH fluorogenic substrate, fluorescence endpoint; inhibition, % at 15 µM; actives 0.67% (n = 360,000); AID 602261;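 active means compounds whose normalised, plate-corrected inhibition of enzyme fluorescence in the single-dose primary screen is 50% or more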
PLC-gamma1 inh – inhibitors of human phospholipase C gamma1; P19174; purified PLC-gamma1, fluorogenic substrate, fluorescence; inhibition, % at 12.2 µM; actives 0.84% (n = 370,000); AID 720700; in the data active means inhibition above about 9.5%
PLCb3 inh – PLC-beta3 (human) inhibition, primary screen | inhibition, % at 12.2 µM | Q01970 | actives 0.18% (n = 370,000) | Purified PLC-beta3, fluorogenic substrate, fluorescence; in the data active means inhibition above about 11%
H9c2 protect – modulators protecting cardiomyocytes from myocardial damage; protection from H2O2 cell death, % at 20 µM; actives 0.63% (n = 360,000); H9c2 cardiomyocytes, H2O2 injury protection, ATPLite, 2 h;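 active means compounds giving at least 50% protection of heart cells from peroxide-induced death in the single-dose screen, raw or plate-pattern-corrected value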
Large screens that a line does not name were inactive.

COc1cccc(/C=N/Nc2ncnc3scc(-c4ccccc4)c23)c1OC	H9c2 protect 60
COc1cccc(/C=N/NC(=O)CNC(=O)c2ccc3c(c2)OCCO3)c1O	H9c2 protect 66
CC(C)NC(=O)C1CCN(C(=O)C(C(=O)c2ccccc2)n2cc(Cl)ccc2=O)CC1 (stereo unspecified)	none
COc1ccc(NC(=O)Nc2ccccc2C(=O)N2CCCC2)cc1OC	none (no result: FAS-TE inh, H9c2 protect)
CC(C(=O)N1CCN(Cc2ccccc2)CC1)c1ccc([N+](=O)[O-])cc1 (stereo unspecified)	none
CCOc1cccc(/C=N/NC(=S)Nc2cc(S(=O)(=O)N3CCOCC3)ccc2N2CCOCC2)c1O	H9c2 protect 54.5
C=CCN1C(=O)[C@H](CC(=O)N2CCCCC2)[C@@]2(C(=O)OCC)CCCC=C12	none (no result: FAS-TE inh, H9c2 protect)
COc1cc(C=NO)nc(-c2ccccn2)c1	H9c2 protect 56
CN(C)S(=O)(=O)c1ccc(N2CCCC2)c(C(=O)Nc2nc3ccccc3s2)c1	none
O=C1CC(c2ccco2)Sc2ccccc2N1 (stereo unspecified)	none
CCOc1ccccc1NC(=O)CSc1nnc(SCc2ccccc2)s1	none (no result: FAS-TE inh, H9c2 protect)
CCOC(CCNC(=O)c1cn(CCOC)c(=O)c2c1c1ccccc1n2C)OCC	none
CC(C)Cn1c(=O)cc(N2CCN(c3cccc(C(F)(F)F)c3)CC2)[nH]c1=O	none (no result: FAS-TE inh, H9c2 protect)
Cc1cccc(-c2nc3c(c(SCC(=O)N4CCOCC4)n2)Cc2c(CO)cnc(C)c2O3)c1	H9c2 protect 51 (no result: PLC-gamma1 inh, PLCb3 inh)
Cc1cc(=O)oc2cc(OCC(=O)NC3CCCC3)ccc12	none
Cc1cc(Oc2cccnc2)ccc1NC(=O)Cc1cn(C)c2ccccc12	none (no result: FAS-TE inh, H9c2 protect)
CCOC(=O)c1cccc(S(=O)(=O)N(CCO)Cc2cc3cc(OC)ccc3[nH]c2=O)c1	none (no result: PLC-gamma1 inh, PLCb3 inh)
COc1ccc(NC(=O)COc2cccc3c2CCNC3=O)cc1	H9c2 protect 67.7
C/C(=N/NC(=O)CSc1nnc(SCc2ccc(C)cc2)s1)c1cccc(O)c1	none (no result: FAS-TE inh, H9c2 protect)
O=S1(=O)CCOCC(CO)N1Cc1cccc(Br)c1 (stereo unspecified)	none (no result: FAS-TE inh, H9c2 protect)
CN(C)C(=O)C(Sc1ccc(S(=O)(=O)N2CCCC2)cn1)c1ccccc1 (stereo unspecified)	none
Cc1cc(C(=O)N/N=C/c2cc(Br)ccc2OC(=O)c2ccccc2Cl)n[nH]1	H9c2 protect 50.9
CCCNC(=O)c1ccc2c(=O)c(O)c(-c3ccc(Cl)c([N+](=O)[O-])c3)[nH]c2c1	H9c2 protect 68
CCOc1ccccc1-c1c2cc(O)c(=O)cc-2oc2cc(O)c(O)cc12	H9c2 protect 60.1 (no result: PLC-gamma1 inh, PLCb3 inh)
Cc1ccc(/C=C/C(=O)NCc2cccs2)c(C)c1	none
COc1cc(C)cc2oc(=O)c(CC(=O)N3CCN(C(=O)C4COc5ccccc5O4)CC3)c(C)c12 (stereo unspecified)	H9c2 protect 47
Cn1c(/C=N/NC(=O)c2ccccc2)nc2ccccc21	H9c2 protect 65.4
O=C(COc1cccc2c1CCNC2=O)Nc1ccc(F)cc1	H9c2 protect 51.0
O=C(Cn1nc(-c2ccccc2)ccc1=O)NCCc1cccc(F)c1	none (no result: FAS-TE inh, H9c2 protect)
Cc1noc(C)c1COC(=O)COc1ccc2c(C)cc(=O)oc2c1	H9c2 protect 60
CCCN(CC(=O)Nc1cccc(Br)c1)CC(=O)Nc1ccc(F)c(F)c1F	PLCb3 inh 11.3
O=C(CSc1nc2ccccc2s1)N/N=C/c1cc([N+](=O)[O-])ccc1O	H9c2 protect 53.1
CC(C)C[C@H]1CNC(=O)C(=O)N1C[C@@H]1CCCN1C[C@H](Cc1ccccc1)N1C[C@H](CC(C)C)N(CC2CCCCC2)C(=O)C1=O	none (no result: FAS-TE inh, H9c2 protect)
COc1ccc(CN2CC(=O)N3[C@H]4c5cc(C)ccc5OC[C@@H]4[C@H](c4ccccc4)[C@]3(C)C2=O)cc1	none
C=CCN1C(=O)[C@@H](CC(=O)N2CCSCC2)[C@]2(C(=O)OC)CCCCC=C12	none (no result: FAS-TE inh, H9c2 protect)
O=C(N/N=C/c1ccccc1O)C1SCCCS1	H9c2 protect 70
Cc1ccc(C)c(NC(=O)CCC(=O)N/N=C/c2cc([N+](=O)[O-])ccc2O)c1	H9c2 protect 63.8
N#Cc1ccc(/C=C2\CC3(OC(=O)c4cccc(F)c4)CCCN2C3)cc1 (stereo unspecified)	none (no result: FAS-TE inh, H9c2 protect)
CCCCn1c(NS(=O)(=O)c2ccccc2)c(S(=O)(=O)c2ccc(C)cc2)c2nc3ccccc3nc21	PLC-gamma1 inh 16.9
COc1cccc(NC(=O)COc2cccc3c2CCNC3=O)c1	H9c2 protect 56.0
CCCn1c(NC(=O)c2cccc(S(=O)(=O)N3CCCC3)c2)nc2ccccc21	H9c2 protect 99.1
CCCCc1c(-c2ccccc2OC)ncn1Cc1cccc(F)c1	none (no result: FAS-TE inh, H9c2 protect)
Cc1ccccc1-c1ccc2c(c1)[C@@H]1C[C@H](N(C)S(=O)(=O)c3ccc(Cl)cc3)[C@H]([C@H](C)O)CN1CC2	none (no result: FAS-TE inh, H9c2 protect)
COc1cccc(/C=N/NC(=O)CN2CC(c3ccccc3)CC2=O)c1O (stereo unspecified)	H9c2 protect 56
CCOC(=O)[C@@H]1[C@H]2COc3ccc(Br)cc3[C@@H]2N2C(=O)N(c3ccc(Br)cc3)C(=O)[C@]12C	FAS-TE inh 72.3
COC(=O)[C@]12C[C@H](CC(=O)NCC34CC5CC(CC(C5)C3)C4)C(=O)N(CCc3ccc(OC)c(OC)c3)C1=C[C@H](COCc1ccccc1)O[C@@H]2C	none (no result: FAS-TE inh, H9c2 protect)
Cc1cc(=O)oc2cc(OCC(=O)N/N=C/c3cc([N+](=O)[O-])ccc3O)ccc12	H9c2 protect 55.1
CSCC[C@H](NC(=O)OCc1ccccc1)C(=O)O	none
COc1ccc(C2CCCCCN2C(=O)C2CCN(S(=O)(=O)c3cccc(C(C)=O)c3)CC2)cc1 (stereo unspecified)	H9c2 protect 82.6
CC(C)(C)OC(=O)Nc1ccccc1-n1nnnc1C(C(=O)c1ccccc1)N1CCN(c2ccccn2)CC1 (stereo unspecified)	none (no result: FAS-TE inh, H9c2 protect)
O=C(Nc1ccccc1)Nc1nc(-c2ccccc2)cs1	none
Cc1ccc(C)c(S(=O)(=O)c2c(C)cc(C)nc2Cl)c1	none
Cc1cc(NC(=O)COC(=O)COc2ccc3c4c(c(=O)oc3c2)CCC4)no1	H9c2 protect 53
Cc1c(C(=O)N/N=C/c2ccc(O)c(Br)c2)sc(N)c1C#N	H9c2 protect 70.1
C#CCOCCOCCOCCNc1nc(N2CCOCC2)nc(N2CCN(C(=O)[C@H]([C@@H](C)CC)n3cc(CCCN=C(N)N)nn3)CC2)n1	PLC-gamma1 inh 10.0
CCCn1c(NC(=O)c2ccccc2)nc2ccccc21	H9c2 protect 51.5
COc1cc(NC(=O)CCn2c(=S)[nH]c3ccccc3c2=O)cc(OC)c1OC	none
COc1ccc2occ(C(=O)c3coc4ccc(O)c(CN(C)C)c34)c2c1	H9c2 protect 60.7
Cn1c(O)c(N=Nc2nc(-c3ccccc3)cs2)c2ccccc21	H9c2 protect 62
CCN(C(=O)c1cc(S(=O)(=O)N2CCCCC2)c[nH]1)c1ccc(OC)cc1	none
